The text below walks through data of the supplement of paper PMC3545927.

The target in this assay is furin, P09958. As to the kind of experiment: furin cleavage Z-score vs untreated control; higher = more cleavage, active = 3.5 or more, inactive = 1 or less, 8 variable residues between constant flanks. The procedure, abridged:
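Reactions of 0.01 ml ran for 7.5, 15 or 30 min in 50 mM HEPES pH 7.5 with CaCl2 and NaCl, at 1:10 enzyme:substrate. In them, purified furin acted on bead-held 8-mer peptides fused to a cDNA oligonucleotide. The cleavage Z-score was obtained by lowess-adjusting log sequencing counts of released DNA against furin-free reactions and scaling by median absolute deviation.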

The list shows a part of the results. The true hit rate is not given.

Chain of furin, P09958 (P09958 whole entry, the tested form may be a part): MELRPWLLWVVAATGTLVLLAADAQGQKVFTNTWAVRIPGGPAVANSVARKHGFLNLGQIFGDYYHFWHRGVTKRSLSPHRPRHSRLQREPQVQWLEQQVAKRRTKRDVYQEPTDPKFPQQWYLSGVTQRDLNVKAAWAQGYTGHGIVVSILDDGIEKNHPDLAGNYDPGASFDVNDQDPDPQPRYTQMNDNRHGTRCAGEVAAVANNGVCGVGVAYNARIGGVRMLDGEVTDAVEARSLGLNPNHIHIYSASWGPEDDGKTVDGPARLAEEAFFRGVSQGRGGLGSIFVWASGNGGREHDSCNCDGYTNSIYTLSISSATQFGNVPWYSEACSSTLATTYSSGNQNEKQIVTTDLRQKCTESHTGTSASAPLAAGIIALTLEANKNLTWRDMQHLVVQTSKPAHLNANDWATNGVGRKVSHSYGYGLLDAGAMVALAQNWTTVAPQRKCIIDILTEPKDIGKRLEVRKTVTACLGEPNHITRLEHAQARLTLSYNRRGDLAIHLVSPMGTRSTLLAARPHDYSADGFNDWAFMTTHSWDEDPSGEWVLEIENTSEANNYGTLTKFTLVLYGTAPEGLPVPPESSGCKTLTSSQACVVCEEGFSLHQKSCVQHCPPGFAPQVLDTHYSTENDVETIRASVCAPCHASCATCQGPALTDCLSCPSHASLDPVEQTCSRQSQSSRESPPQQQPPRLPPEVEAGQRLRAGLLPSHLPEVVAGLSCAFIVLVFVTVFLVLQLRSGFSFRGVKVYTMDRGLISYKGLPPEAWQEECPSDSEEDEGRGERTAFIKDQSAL

With CAMYECSQHLAGNASASA [HC1689], the “furin cleavage Z-score” value runs as follows: (7.5 min) 1.1; (15 min) 2.02; (30 min) 0.756 (inactive).
For CAEVVYSTWVAGNASASA [HC137], in that order: -0.752 (inactive), 0.088 (inactive) and 1.03.
On the same counts, the results for CASTPCSRHLAGNASASA [HC2533] are 1.13, 0.843 (inactive) and -0.486 (inactive).
In the case of CATTPMSGSWAGNASASA [HC48], the “furin cleavage Z-score” value reads like this: (7.5 min) -1.24 (inactive); (15 min) -0.966 (inactive); (30 min) -0.511 (inactive).
On to CAPSNRSARAAGNASASA [FS-1245], for which the “furin cleavage Z-score” value runs as follows: (7.5 min) 8.79 (active); (15 min) 11.3 (active); (30 min) 9 (active).
For CAPTLWARMIAGNASASA [HC1579], in that order: 0.463 (inactive), 2.4 and 0.0409 (inactive).
Take CAIRARVARAAGNASASA [FS-1348]: the “furin cleavage Z-score” value reads like this: (7.5 min) 9.33 (active); (15 min) 9.7 (active); (30 min) 7.2 (active).
With CAREIRQAFKAGNASASA [FS-2912], the “furin cleavage Z-score” value by setting is: (7.5 min) 0.791 (inactive); (15 min) 0.404 (inactive); (30 min) 0.281 (inactive).
For CAPEIRQARAAGNASASA [FS-1043], in that order: 3.65 (active), 4.35 (active) and 4.12 (active).
For CAAACGDIINAGNASASA [HC656], in that order: -0.691 (inactive), -0.739 (inactive) and -0.629 (inactive).
On the same counts, the results for CAYGAGVAGAAGNASASA [HC1088] are -0.899 (inactive), -0.739 (inactive) and -0.913 (inactive).
In the case of CAAMFRVRRNAGNASASA [FS-5], the “furin cleavage Z-score” value is, setting by setting: (7.5 min) 13 (active); (15 min) 11.7 (active); (30 min) 9.8 (active).
